Values joined by “and” are separate entries in the source; they are usually repeats but may differ in a detail not shown here. Identical values can stand only once. Hit rate of the full screen: of about 5,500 compounds, about 2,000 (36%) were called active. Another 18% or so got no clear call; they are omitted. No stated cut-off is given here; in the data, active means normalized growth mostly below about 0.91 (no sharp cut-off); inconclusive means no clear call, values can overlap the other calls; inactive means mostly above about 0.92. The list shows a part of the results.
Assay: chemical genetic growth profiling, strain panel (AID 1159580);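 further: tested at 20 µM; growth read once vehicle control cultures reached saturation at 30 °C; 1 = growth at the plate median or of vehicle wells; lower values mean less growth of the strain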
Conditions: S. cerevisiae deletion strains, growth OD

Measured: normalized growth

NC(N)=Nc1nc(CSCCC(N)=NS(N)(=O)=O)cs1
inactive: locus YAL013W, strain DEP1, hits give low values 1 | locus YAL021C, strain ccr4, hits give low values 0.996 | locus YAL026C, strain drs2, hits give low values 0.995 | locus YAL030W, strain snc1, hits give low values 0.982 | locus YAL040C, strain CLN3, hits give low values 0.997 | locus YBL061C, strain skt5, hits give low values 0.978 | locus YBR009C, strain hhf1, hits give low values 1.01 | locus YBR021W, strain FUR4, hits give low values 0.996 | locus YBR023C, strain chs3, hits give low values 0.997 | locus YBR171W, strain sec66, hits give low values 0.958 | locus YBR229C, strain ROT2, hits give low values 1 | locus YBR231C, strain swc5, hits give low values 0.959 | locus YBR279W, strain paf1, hits give low values 0.997 | locus YCL011C, strain gbp2, hits give low values 0.993 | locus YCL016C, strain dcc1, hits give low values 0.992 | locus YCL029C, strain bik1, hits give low values 1.02 | locus YCL061C, strain MRC1 (second series), hits give low values 1.01 | locus YCL069W, strain vba3, hits give low values 0.991 | locus YCR088W, strain abp1, hits give low values 0.978 | locus YDL005C, strain med2, hits give low values 0.974 | locus YDL035C, strain GPR1, hits give low values 1 | locus YDL040C, strain nat1, hits give low values 0.969 | locus YDL074C, strain BRE1, hits give low values 1.03 | locus YDL101C, strain DUN1, hits give low values 1.01 | locus YDL134C, strain PPH21, hits give low values 1.01 | locus YDL185W, strain tfp1, hits give low values 1.01 | locus YDL192W, strain arf1, hits give low values 1.01 | locus YDR001C, strain nth1, hits give low values 0.972 | locus YDR069C, strain doa4, hits give low values 0.968 | locus YDR101C, strain arx1, hits give low values 1.01 | locus YDR137W, strain rgp1, hits give low values 1 | locus YDR150W, strain NUM1, hits give low values 0.996 | locus YDR159W, strain sac3, hits give low values 0.986 | locus YDR162C, strain NBP2, hits give low values 1.01 | locus YDR195W, strain ref2 0.969 | locus YDR297W, strain sur2, hits give low values 0.997 | locus YDR318W, strain mcm21, hits give low values 1.02 | locus YDR334W, strain swr1, hits give low values 0.967 | locus YDR335W, strain msn5, hits give low values 0.968 | locus YDR363W, strain ESC2, hits give low values 0.999 | locus YDR388W, hits give low values 1.01 | locus YDR392W, strain spt3, hits give low values 1.02 | locus YDR502C, strain sam2, hits give low values 1 | locus YEL003W, strain gim4, hits give low values 0.983 | locus YEL037C, strain rad23, hits give low values 0.975 | locus YEL061C, strain CIN8 (second series), hits give low values 0.992 | locus YEL061C, strain CIN8, hits give low values 1.01 | locus YER002W, strain NOP16, hits give low values 1 | locus YER015W, strain faa2, hits give low values 0.986 | locus YER016W, strain bim1, hits give low values 1.01 | locus YER110C, hits give low values 1.01 | locus YER111C, strain swi4, hits give low values 0.991 | locus YER155C, strain BEM2 (second series), hits give low values 0.988 | locus YER155C, strain BEM2, hits give low values 1 | locus YER167W, strain BCK2, hits give low values 1.01 | locus YFR010W, strain ubp6, hits give low values 1 | locus YGL078C, strain dbp3, hits give low values 1 | locus YGL086W, strain mad1, hits give low values 0.996 | locus YGL167C, strain pmr1, hits give low values 0.961 | locus YGL173C, strain kem1, hits give low values 0.976 | locus YGL227W, strain vid30, hits give low values 0.964 | locus YGL240W, strain doc1, hits give low values 0.973 | locus YGL248W, strain PDE1, hits give low values 0.985 | locus YGL253W, strain hxk2, hits give low values 0.991 | locus YGR078C, strain PAC10, hits give low values 1.03 | locus YGR229C, strain SMI1, hits give low values 0.989 and 0.992 | locus YGR252W, strain gcn5, hits give low values 0.993 | locus YHR013C, strain ard1, hits give low values 1.01 | locus YHR027C, strain rpn1, hits give low values 0.993 | locus YHR030C, strain SLT2, hits give low values 1.01 and 0.989 | locus YHR079C, strain IRE1 (second series), hits give low values 1.01 | locus YHR079C, strain IRE1, hits give low values 0.972 | locus YHR094C, strain hxt1, hits give low values 1.01 | locus YHR129C, strain ARP1, hits give low values 1.01 | locus YHR142W, strain chs7, hits give low values 0.959 | locus YHR200W, strain rpn10, hits give low values 1.01 | locus YIL066C, strain RNR3, hits give low values 1.01 | locus YIL073C, strain SPO22, hits give low values 1.04 | locus YIL125W, strain kgd1, hits give low values 1 | locus YIR030C, strain dcg1, hits give low values 1.01 | locus YJL092W, strain hpr5, hits give low values 0.987 | locus YJL095W, strain BCK1 (second series), hits give low values 0.993 | locus YJL095W, strain BCK1, hits give low values 1.04 and 0.984 | locus YJL115W, strain asf1, hits give low values 0.983 | locus YJL129C, strain trk1, hits give low values 0.944 | locus YJL134W, strain LCB3, hits give low values 1 | locus YJL154C, strain vps35, hits give low values 0.983 | locus YJL164C, strain tpk1, hits give low values 1.01 | locus YJL166W, strain qcr8, hits give low values 0.981 | locus YJL168C, strain set2, hits give low values 1.01 | locus YJL187C, strain SWE1 (second series), hits give low values 1.02 | locus YJL187C, strain SWE1, hits give low values 0.984 | locus YJR043C, strain POL32, hits give low values 1.01 | locus YJR066W, strain TOR1, hits give low values 0.921 | locus YJR075W, strain HOC1, hits give low values 1.01
